Screening data (PubChem)
TDP1 block – qHTS Assay for Inhibitors of Tyrosyl-DNA Phosphodiesterase (TDP1); Tyrosyl-DNA phosphodiesterase 1 (Homo sapiens), Q9NUW8; recombinant TDP1, AlphaScreen DNA substrate cleavage; Potency, µM (titrated, usually from 130 µM), actives largely listed as inhibitors; 0.28% of 350,000 active; also: nearly all actives have a fitted effect of over 40% in size
Target sequence (Q9NUW8 whole entry, looked up): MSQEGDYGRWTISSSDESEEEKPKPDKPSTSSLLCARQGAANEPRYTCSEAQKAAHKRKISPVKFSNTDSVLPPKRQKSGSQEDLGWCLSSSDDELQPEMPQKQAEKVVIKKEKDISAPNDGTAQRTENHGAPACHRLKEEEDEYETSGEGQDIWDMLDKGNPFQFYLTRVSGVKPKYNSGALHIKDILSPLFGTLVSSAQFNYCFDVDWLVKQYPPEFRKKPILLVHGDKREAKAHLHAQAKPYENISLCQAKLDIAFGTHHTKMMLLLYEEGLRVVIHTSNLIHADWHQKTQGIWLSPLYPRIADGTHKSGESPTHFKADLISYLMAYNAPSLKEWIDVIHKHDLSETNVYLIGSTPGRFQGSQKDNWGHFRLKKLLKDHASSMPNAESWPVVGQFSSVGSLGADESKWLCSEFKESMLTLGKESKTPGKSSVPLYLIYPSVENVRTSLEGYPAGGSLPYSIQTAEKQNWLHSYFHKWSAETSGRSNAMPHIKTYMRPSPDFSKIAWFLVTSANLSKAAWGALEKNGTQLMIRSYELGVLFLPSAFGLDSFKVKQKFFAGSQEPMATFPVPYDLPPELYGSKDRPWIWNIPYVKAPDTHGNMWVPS
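AlphaScreen read-out: signal falls as enzyme removes the 3' tyrosine-FITC from a 5'-biotinylated DNA oligo (15 nM, 5 min, RT). Enzyme was E. coli-made recombinant Tdp1 at 1 nM, exposed to compound for 15 min beforehand; beads 10 ug/ml, 10 min.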
uPA generation – qHTS for Inhibitors of Cell Surface uPA Generation; Potency, µM (titrated, usually from 38.3 µM), actives largely listed as inhibitors; 0.31% of 330,000 active; cell surface uPA generation assay, qHTS; active = well fitted inhibition curve with a large enough effect; inconclusive = small, poorly fitted or top-dose-only effect; inactive = no such curve, though single readings can be large or run the other way; tested in mouse RAW 264.7 cells; also: nearly all actives have a fitted effect of over 55% in size
TDP1 cell CPT – qHTS for Inhibitors of human tyrosyl-DNA phosphodiesterase 1 (TDP1): qHTS in cells in presence of CPT; 12% of 420,000 active; chicken DT40 Tdp1-/-;hTDP1 cells + 20 nM CPT, ATP luminescence, 48 h; Potency, µM (titrated, usually from 46.2 µM), most hits filed as inhibitors; AID 686979, 2013; also: nearly all actives have a fitted effect of over 55% in size
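Chicken DT40 Tdp1-/- cells complemented with human TDP1, 400 cells/well, exposed to compounds plus 20 nM camptothecin for at least 48 h at 37 C; viability read as ATP content by CellTiter-Glo luminescence.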
miR-21 reporter – qHTS Assay for Modulators of miRNAs and/orActivators of miR-21; HeLa miR-21 FLuc reporter, luciferase, 48 h; Potency, µM (highest dose often 38.3 µM), hits mostly activators; 340,000 tested, under 10 active; AID 2288, 2010;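 also: miR-21 action dims this reporter so a rising signal means less miR-21 action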
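Luminescence from a firefly luciferase reporter carrying a miR-21 binding site downstream, stably expressed under a CMV promoter in HeLa cells that make miR-21 endogenously, reports miRNA modulation after 48 h compound exposure up to approximately 40uM final.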
DT40 TDP1 no CPT – qHTS for Inhibitors of human tyrosyl-DNA phosphodiesterase 1 (TDP1): qHTS in cells in absence of CPT. DT40 Tdp1-/- hTDP1 cells, no CPT, ATP luminescence, 48 h. Potency, µM (top dose mostly 46.2 µM), actives largely listed as inhibitors. 15% of 420,000 active. AID 686978, 2013; also: nearly all actives have a fitted effect of over 55% in size
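Chicken DT40 Tdp1-/- cells complemented with human TDP1, screened without camptothecin (DMSO vehicle only), 400 cells/well. Compounds pin-transferred, cells incubated at 37 °C for at least 48 hr. Growth read as ATP-dependent luminescence (CellTiter-Glo, 30 min at RT).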
Hits are given with their value; . = inactive; ? = inconclusive; / = no result given; [ ] = remark or other dose. An excerpt weighted towards active compounds, which were near 16% of everything screened. Unless noted, calls follow the shape of the dose curve; as a rule, active = well fitted curve in the direction sought with a large enough effect; inconclusive = small, poorly fitted or top-dose-only effect, or another doubt; inactive = no such curve, though single readings can be large; an effect the other way counts as inactive or inconclusive.

SMILES	TDP1 block	uPA generation	TDP1 cell CPT	miR-21 reporter	DT40 TDP1 no CPT
Cc1ccc(NS(=O)(=O)c2cc(Br)cnc2N)c(Cl)c1	.	.	.	.	.
COc1cccc(-c2cc(C(=O)Nc3c(C)nn(Cc4ccccc4Cl)c3C)no2)c1	.	/	9.2µM	.	13µM
Cc1ccc(NC(=O)Cn2cc(S(=O)(=O)c3ccccc3)c(=O)c3cc(F)ccc32)cc1	.	.	.	.	.
CCS(=O)(=O)N1CCCC(C(=O)NCc2ccccc2Cl)C1 (configuration not stated)	.	.	.	.	.
CCOC(=O)N1CCC(NS(=O)(=O)c2ccc(C)cc2)CC1	.	.	.	.	?
Cc1cc(C(=O)CSc2nnc(-c3ccccc3F)o2)c(C)n1Cc1cccs1	.	.	23µM	.	?
COc1cc(SC)ccc1C(=O)Nc1cccc(S(=O)(=O)NC2=NCCCCC2)c1	.	.	20.6µM	/	?
CCN(CC)c1ccc(S(=O)(=O)N2CCOCC2)cc1NC(=O)CSc1ccccc1	.	.	16µM	/	?
Cc1ccccc1-c1ccc2c(c1)O[C@@H](CN(C)C(=O)Nc1ccc(C(F)(F)F)cc1)[C@H](C)CN([C@@H](C)CO)S2(=O)=O	/	/	21µM	/	13µM
COc1ccccc1OCc1nc(C#N)c(N2CC(C)CC(C)C2)o1 (configuration not stated)	.	.	29µM	.	?
O=C(Cc1ccc(NC(=O)N2CCSc3ncccc32)cc1)NCCc1ccccc1	.	/	?	.	.
Cc1sc2ncnc(SCC(=O)N3CCOCC3)c2c1C	.	?	.	/	.
Cc1cc(Cl)ccc1NC(=O)Cn1nnc2sc(-c3ccccc3)cc2c1=O	.	/	.	.	?
COc1cc(SC)ccc1C(=O)N1CCN(Cc2ccc3c(c2)OCO3)CC1	/	.	.	.	?
CCc1nnc(NC(=O)c2sc3nc4c(cc3c2N)CCCCCC4)s1	50.1µM	.	.	.	?
COc1ccccc1NC(=O)C(=O)c1cn(CC(=O)N2CCOCC2)c2ccccc12	.	.	?	.	21µM
COc1cccc(OC)c1OCCOCCn1cnc2ccccc2c1=O	.	/	?	.	.
CCOC(=O)C1CCN(C(=O)c2cccnc2Cl)CC1	.	/	.	.	.
Cc1cc(Br)ccc1SCC(=O)OCC(=O)NC(C)c1ccccc1 (configuration not stated)	.	.	.	.	.
Cc1cc(-c2ccccc2)nnc1NCCN1CCOCC1	.	.	.	.	.
O=C1C=C(c2cccc(Cl)c2O)C[C@@H](c2ccc3c(c2)OCO3)C1	.	.	?	/	?
O=C(NNC(=S)NC1CCCCC1)c1ccc(Cl)s1	.	/	.	.	14.6µM
COc1ccc(C(=O)NCCCCc2ccccc2)cc1	/	.	.	/	.
CCCC(=O)N(c1ccc2oc(C)c(C(C)=O)c2c1)S(=O)(=O)c1ccc(C)cc1	.	/	/	.	/
c1ccc(-c2nccc3ccccc23)cc1	/	.	.	/	.
SMILES	TDP1 block	uPA generation	TDP1 cell CPT	miR-21 reporter	DT40 TDP1 no CPT
CCOC(=O)c1ccc(NC(=O)Nn2cnnc2)cc1	.	.	.	.	.
O=C(NC(=S)Nc1ccc(N2CCCCC2)c(Cl)c1)c1cccs1	/	.	7.31µM	/	5.8µM
CCC(c1nnnn1Cc1ccccc1)N1CCN(c2ccc(OC)cc2)CC1 (configuration not stated)	.	.	?	.	?
CCCCNC(=O)c1c(N)[nH]c(C(=O)c2ccccc2)c1-c1ccc(Cl)cc1	/	/	.	/	.
COc1ccc(NC(=S)NNC(=O)COc2ccc(Cl)cc2Cl)cc1	.	.	?	.	21µM
O=C(Nc1ccc(Cl)cc1)c1cc(S(=O)(=O)Nc2ccccn2)ccc1Cl	/	.	?	.	16.4µM
CCOC(=O)C1CCCN(C(=O)c2ccc(NC(=O)c3nsc4ccccc34)cc2)C1 (configuration not stated)	.	/	?	.	16µM
Cc1ccc([C@H]2C[C@H](n3cc(COC(=O)c4ccccc4)nn3)[C@@H](O)CN2CC2CCCCC2)cc1	/	/	?	/	20.6µM
